NTMT1 inh: NTMT1 methyltransferase inhibition; Potency, µM (titrated, usually from 114 µM), inactives show top-dose activity change, negative = inhibition, hits mostly inhibitors; 2.5% of 59,000 active; NTMT1 MTase-Glo SAH luminescence, purified enzyme;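 note: potency is the fitted concentration of half-maximal effect; plate controls were DMSO vehicle for no effect and no enzyme for full effect; nearly all actives have a fitted effect of over 65% in size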
HTT prom inh: inhibits huntingtin promoter activity; HEK293 HTT promoter firefly luciferase reporter, 24 h; 0.93% of 48,000 active; Potency, µM (series often up to 57.5 µM), inactives show top-dose activity change, negative = inhibition, actives largely listed as inhibitors; note: potency is the fitted concentration of half-maximal effect; nearly all actives have a fitted effect of over 50% in size
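HEK293 luciferase promoter-reporter cells (2,500/well) plated 24 h, then compounds added at up to 57.5 uM final for 24 h at 37 °C. Firefly luminescence by Dual-Glo, normalized to vehicle (0%) and zero RLU (-100%).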
DRV1 agonist: agonists of human resolvin D1 receptor DRV1 (GPR32) | CHO-K1 GPR32 beta-arrestin PathHunter luminescence, 90 min; zero percent set by DMSO-only wells | activation, % at 76.9 µM | 2.5% of 48,000 active;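 active = activation of at least 60% and not above a set upper limit, about 1 call in 100 departs from these limits; inconclusive = activation of 40% to 60%, or above that upper limit; inactive = activation under 40%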; note: 0% is about no effect
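Using DMSO wells as EC0, agonist-induced signal was taken as chemiluminescence from beta-Gal reconstituted upon beta-arrestin recruitment to GPR32 in CHO-K1 cells after 90 min compound treatment.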
HTT-AS act: activates huntingtin-antisense promoter activity; AID 1508624; Potency, µM (titrated, usually from 57.5 µM), for the others: at the highest dose activity change, positive = activation, hits mostly activators; HEK293 HTT-AS promoter firefly luciferase reporter, 24 h; response scale: percent change from vehicle, -100% = no light; 0.24% of 48,000 active; note: potency is the fitted concentration of half-maximal effect; nearly all actives have a fitted effect of over 55% in size
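Firefly luciferase signal from promoter-reporter HEK293 cells was scaled between vehicle (0%) and zero RLU (-100%). Compounds were tested at final concentrations of up to 57.5 uM over 24 h at 37 degrees C. PTC124 at 50 uM final served as control inhibitor.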
FH mod: Identification of activators of human fumarate hydratase by quantitative high-throughput screening; Potency, µM (highest dose often 79.9 µM), without a hit: top-dose activity change, negative = inhibition, most hits filed as inhibitors; AID 1347055, 2019; 0.22% of 54,000 active; FH coupled MDH/diaphorase resazurin fluorescence, 15 min; note: potency is the fitted concentration of half-maximal effect; % is set by controls: 0 for no effect and ±100 for the full control effect; the screen sought activators but most active calls are inhibition curves; nearly all actives have a fitted effect of over 45% in size
Target sequence (P07954 whole entry, looked up): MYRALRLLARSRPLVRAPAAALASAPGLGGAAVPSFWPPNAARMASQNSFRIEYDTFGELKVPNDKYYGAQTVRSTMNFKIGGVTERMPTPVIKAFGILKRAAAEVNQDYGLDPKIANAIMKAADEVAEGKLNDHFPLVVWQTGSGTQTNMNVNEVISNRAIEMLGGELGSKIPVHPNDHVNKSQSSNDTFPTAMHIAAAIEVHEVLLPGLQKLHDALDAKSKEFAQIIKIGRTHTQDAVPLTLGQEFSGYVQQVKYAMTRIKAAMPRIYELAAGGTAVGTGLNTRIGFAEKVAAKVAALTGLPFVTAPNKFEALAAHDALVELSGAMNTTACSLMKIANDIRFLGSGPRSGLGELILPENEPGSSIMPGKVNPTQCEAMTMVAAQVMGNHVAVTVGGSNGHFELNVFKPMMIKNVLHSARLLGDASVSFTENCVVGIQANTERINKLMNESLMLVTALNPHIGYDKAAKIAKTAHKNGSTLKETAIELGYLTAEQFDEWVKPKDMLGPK
Numbers without * were called inactive; ? = inconclusive; / = not tested or not shown; ! = not confirmed by another sample; [ ] = remark or other dose. Compounds with a hit are over-represented: about 4.7% of the library has one in this group of screens. Unless noted, calls come from the whole dose curve; as a rule, active = well fitted curve in the direction sought with a large enough effect; inconclusive = small, poorly fitted or top-dose-only effect, or another doubt; inactive = no such curve, though single readings can be large; an effect the other way counts as inactive or inconclusive.

SMILES | NTMT1 inh | HTT prom inh | DRV1 agonist | HTT-AS act | FH mod
CCc1ccc(NC(=O)Cn2nnc(C(=O)Nc3cc(C)ccc3OC)c2N)cc1 | 3% | -26% | 74* | -13% | 7%
CC(=O)Nc1ccc(NC(=O)c2cc(-c3ccc4c(c3)OCCO4)on2)cc1 | -1% | 9% | -5 | ? | 7%
CCC1=C(c2ccc(C)cc2)S(=O)(=O)N=C1N1CCC(C(=O)NCCc2ccc(Cl)cc2)CC1 | 2% | 20µM* | -16 | -40% | -23%
Cc1cc(C(=O)C(=O)Nc2nnc(C(C)C)s2)c(C)n1-c1ccccc1 | 1% | 6.3µM* | 30 | -86% | -16%
Cc1ccc(C(=O)c2oc3ccccc3c2NC(=O)c2nc(S(C)(=O)=O)ncc2Cl)cc1F | 0% | -7% | 75* | 7% | 27%
COc1ccc(CNC(=O)C(=O)Nc2ccccc2OC)cc1 | 15% | -25%[11.5 µM] | -5 | -16%[11.5 µM] | -18%
CC1CCN(c2nc3ccc(C(=O)NCc4ccccc4Cl)cc3s2)CC1 | -10% | 0.28µM* | 16 | -81% | -13%
Cc1ccc(-c2nc3nc(C)cc(N4CCN(c5cc(Cl)ccc5C)CC4)n3n2)cc1 | 3% | -9% | 0 | -13% | -5%
Oc1cccc(Nc2nc(-c3ccccc3)nc3ccccc23)c1 | ? | -18% | 61* | -8% | ?
O=C(CSc1nnc2[nH]c(=O)cc(-c3ccccc3)n12)Nc1cc(C(F)(F)F)ccc1Cl | ? | 36% | -6 | 18µM* | ?
Cc1nnc2c(N3CCN(c4ccc(F)cc4)CC3)nc3ccc(C(=O)c4ccccc4)cc3n12 | 10% | 7% | 4 | -2% | -19%
COCCCOc1ccnc(CS(=O)c2nc3ccccc3[nH]2)c1C (centres undefined) | 18µM*! | 15% | 11 | 13% | 3%
CCCCCn1c(=O)[nH]c2cc(C(=O)N3CCN(c4cccc(OC)c4)CC3)ccc2c1=O | ? | ? | 36 | -35% | -4%
Cc1ccccc1C(C(=O)NC1CCCCC1)N(C(=O)Cn1ccnc1C)c1cccc(F)c1 (centres undefined) | -2%[57.5 µM] | 7% | / | ? | 7%
O=c1oc2ccc3ccccc3c2cc1-c1nnc(Nc2ccccc2F)s1 | -3% | 5% | -7 | -1% | 2%
CCOc1ccc(CNCCSc2nnnn2C)cc1OC | -3% | -5% | -6 | -7% | 1%
CCCCC(=O)Nc1cccc(-c2nc3ccccc3s2)c1 | -4% | 33% | 92* | ? | -11%
CC(C)(C)OC(=O)N1CCN(c2ncc(NCc3ccc(-c4ccc(C#N)cc4)o3)cn2)CC1 | 7% | / | / | / | /
CC(C)C(=O)N1c2nc(-c3ccco3)nn2C2(CCCCC2)[C@@H]2CCCC[C@@H]21 | 89µM* | -17% | -14 | -23% | 2%
Cc1cccc(CCNC(=O)c2cc3ccccn3n2)c1 | / | / | 101* | / | /
COc1ccc(-c2cn3nc(SCC(=O)Nc4ccccc4F)ccc3n2)cc1 | -17% | 4µM* | -12 | -92% | 15%
CSc1ccc(-c2cncc(NC(=O)c3cccs3)c2)cc1 | 6% | / | / | / | /
CC(C)CCNC(=O)C1CCC(Cn2c(=O)c3sccc3n(CC(=O)NC(C)C)c2=O)CC1 (centres undefined) | 7% | -8% | -8 | -14% | 2%
CCOC(=O)c1ccc(N2C(=O)c3n[nH]c(-c4ccco4)c3C2c2ccc(OCC)cc2)cc1 (centres undefined) | 20% | 20µM* | -25 | -66% | ?
CCOC(=O)c1nn(-c2ccc(OC)cc2)c(=O)c2c(N)scc12 | 13µM* | / | / | / | /
SMILES | NTMT1 inh | HTT prom inh | DRV1 agonist | HTT-AS act | FH mod
COc1ccc(S(=O)(=O)N2CCC(n3c(C)nc4cccnc43)CC2)cc1Cl | / | / | 70* | / | /
COc1ccc(CCNc2oc(COc3ccc(Cl)cc3)nc2C#N)cc1OC | -1% | ? | 38 | -31% | ?
O=C(COc1ccc(Cl)cc1)NCCc1csc(-c2cccc(F)c2)n1 | 15% | ? | 77* | -29% | -2%
COc1ccc(N2CCN(C(=O)CCc3c(C)nc4cc(-c5ccc(OC)cc5OC)nn4c3C)CC2)cc1 | -9% | -23% | -9 | -23% | -23%
Cc1ccc(CSc2nnc([C@@H](N)C(C)C)o2)cc1 | 2% | -11% | 12 | -3% | ?
CC(=O)Oc1cc2c(s1)CCN([C@H](C(=O)C1CC1)c1ccccc1F)C2 | -5%[57.5 µM] | / | / | / | -5%
COc1ccc(OC)c(NC(=O)c2cc3cc4ccc(C)cc4nc3s2)c1 | 0% | 10% | -7 | 13% | -6%
O=C1Nc2ccccc2Oc2cc(Oc3cccc(Cl)c3)ccc21 | 11% | -12% | 91* | -20% | 1%
COc1ccc(CCn2cc3c(c2-c2ccccc2Br)c(=O)n(C)c(=O)n3C)cc1OC | -2% | -17% | 3 | -20% | -1%
NS(=O)(=O)Nc1ncnc(OCCOc2ncc(Br)cn2)c1-c1ccc(Br)cc1 | ? | / | / | / | 2%
O=C1NC(=O)C(=Cc2ccc(-c3ccc(F)cc3)o2)S1 | 22µM* | -18% | / | -14% | -16%[53.3 µM]
CCc1nnc(SCC(=O)N(C)c2ccccc2)c2cc3sccc3n12 | -4% | 2% | -18 | -27% | -6%
COc1cc(NS(=O)(=O)c2ccc3[nH]c4c(c3c2)CCCC4)cc(OC)c1OC | -16% | ? | 82* | -55% | ?
O=C(Nc1ccc(-c2ccncc2)nc1)c1cccs1 | -10% | / | / | / | /
CCc1ccccc1NC(=O)C1CCN(C2=NS(=O)(=O)C(c3ccc(C)c(C)c3)=C2C)CC1 | 0% | ? | 89* | -32% | 3%
CCOC(=O)c1cnc2ccc(C)cc2c1Nc1ccc(N(CC)CC)cc1 | ? | 25µM* | 43 | -81% | ?
Oc1ccc(C2CNCCc3c2cc(O)c(O)c3Cl)cc1 (centres undefined) | ? | -5% | 4 | -8% | ?
